Test results reported in the supplement of paper PMC6555819.

Each sequence was assayed on PPARg homodimer (NR concentration 180 nM) (assay: PBM binding z-score (relative to random genomic background probes); higher = stronger binding; sequences stand for … in GC…GCGATTGACAGCGTAGAATGAAGG).
How it was run: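 Custom Agilent 4×180K protein-binding microarrays carried double-stranded probes. Their 34-nt variable regions held direct-repeat seeds, single-nucleotide variants, half-site ablations and random human genomic background sequences. Arrays were incubated 1 h with ligand-free nuclear receptor dimers in PBS pH 7.4, 2% milk, 0.02% Triton X-100, 1 mM DTT, 0.2 mg/mL BSA and 0.4 mg/ml salmon testes DNA. Antibodies against each partner (one per run) detected binding, and scanned fluorescence was regression-normalized. Binding z-scores use random background probes as reference.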

| Sequence | PBM binding z-score |
| --- | --- |
| ATCGAAAGGTAGACGAGGTGAGTATACACCGTTT | 0.162 |
| CAGCCTAGGTCAGGGCCGGTATAGGAGGAACGTT | 0.324 |
| CAAACTAGGTCAAGAGGTCGAAGTCCGCTTCCCG | 3.87 |
| TAGCCTAGGTCATTGGGGCAGTATAGTACGCATC | 1.66 |
| CGAACTAGGTCATTGACAGGACAGTGAATAGTAA | 1.77 |
| AGATGTAGGTTACATCCGGGTCATTCAGGCTATG | 1.58 |
| CAAACTAGGTCAAAGAGGTCAAAGTCCGTGCGTA | 5.02 |
| CATACAGGGTCAGCTAGGCCAGGGTAGGGACGGC | 1.37 |
| GCTTACGGGTCGAAGGTTATAGCATGAATAGAAT | 1.39 |
| CCTATTGGGCCACGAAAGGTCATTGATTCAGTGA | 5.52 |
| CCCACTGGGCCAAAGGTCATTGATTCCAATGCTC | 3.86 |
| CCGACTGGGGCAAAAGTTACCATACTCAGTACGA | 0.506 |
| ACTAGCAGGCCAAGTTTGGGTCACTCTAACAAAG | 0.634 |
| CGAACTAAGTCAGAACAGGACAGTGAAGGATGAT | 0.404 |
| ACAGACAGTTGATGAAGGTAACTCAGGCTATCAT | 0.771 |
| ATCTCTAGGTAACCAAGTTCAGTGGATGCCGAAC | 0.334 |
| CAAACTAGGTCACCGGAAGGTCAAGGTCCGCATG | 8.45 |
| CCTTACGGGTCACTGACAGTTTATAGCATTTGGA | 2.21 |
| AGGCAAAGTTCAGGACGAGGTAACGTAAAGCACG | 2.28 |
| CGTCCAAGGCCAGCAGGTCAGTGAAAGCGACGTG | 0.0229 |
| ATCTCTAGGTAAGACTCAGTGCAGTGAAGAACGC | 0.398 |
| CCGACTGGGGCATAAGGTTAACATAAGCCAGCCC | 0.548 |
